# Laboratory results: PubChem BioAssay AID602252 (Broad Institute, 2012)
# Out of some 300,000 compounds screened, about 2,700 (0.9%) were called active.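 How the source made its calls: active means mean inhibition of at least 30% with at least half of replicates also reaching 30%; inconclusive means no clear call, values can overlap the other calls; inactive means the rest.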 The sample as a whole holds a higher share of actives than the screen did.
# Target: Golgi-associated PDZ and coiled-coil motif-containing protein (Homo sapiens) (UniProt Q9HD26)
# Assay: blockade of CAL PDZ-reporter peptide interaction – biochemical, fluorescence polarization, untagged CAL PDZ, HTS, primary screen (AID 602252);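 further: 0% = DMSO neutral control and 100% = excess unlabeled competitor peptide PRC23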
# Settings: purified CAL PDZ, TMR-peptide fluorescence polarization, 1 h; at 24.9 µM; active compounds read high
row,SMILES,inhibition
1,CN(O)C(=S)c1ccccc1,-3.98% (inactive)
2,COc1ccccc1-n1nnnc1SCC(=O)NC(=O)Cc1ccccc1,0.182% (inactive)
3,CC(=O)c1c(C)[nH]c(C(=O)OCC(=O)NCCC(C)C)c1C,66.4% (active)
4,CCOC(=O)c1c(NC(=S)NC(=O)c2ccco2)sc2c1CCCC2,58.9% (active)
5,COc1ccc(C)cc1NC(=O)Nc1ccccc1SC,-2.98% (inactive)
6,Cc1ccc(C(=O)N2CCN(C(=O)N3CCOCC3)CC2)cc1,-4.62% (inactive)
7,CC(C)/C=N/NC(=O)c1cc(Br)ccc1O,-1.22% (inactive)
8,Cc1cc([N+](=O)[O-])ccc1NS(=O)(=O)c1ccccc1,2.21% (inactive)
9,Cn1c(CCN2CCCCCC2)nc2cc(NC(=O)Nc3ccccc3)ccc21,49.1% (active)
10,CCOC(=O)c1c(NC(=S)NC)sc2c1CCCC2,2.4% (inactive)
11,CCOc1ccc(CCNC(=O)COC(=O)C2CCN(S(=O)(=O)c3ccccc3)CC2)cc1OCC,-1.05% (inactive)
12,COc1ccc2c(c1)[C@H]1[C@H](CO2)[C@H](c2ccccc2)[C@]2(C)C(=O)Nc3cc(F)c(F)cc3C(=O)N12,-3.04% (inactive)
13,CCn1c(SCC(=O)Nc2ccc3c(c2)OCCO3)nnc1-c1ccncc1,-1.31% (inactive)
14,CC12CCCCC1=CC(=O)CC2 (centres undefined),28.3% (inactive)
15,Cc1nn(C)c(Oc2ccccc2)c1[N+](=O)[O-],-1.91% (inactive)
16,COc1ccc(Cn2cc(CN3CCS(=O)(=O)N(Cc4ccc(-c5cccc(Cl)c5)cc4)C(C)C3=O)nn2)cc1 (centres undefined),-4.3% (inactive)
17,Cc1cccn2c(=O)c(/C=C(\C#N)S(=O)(=O)c3ccc(Cl)cc3)c(N3CCC(C(N)=O)CC3)nc12,3.73% (inactive)
18,Cc1oc2nc(SCC(=O)NCc3cccnc3)nc(N)c2c1C,-4.94% (inactive)
19,Cc1cc(-n2nc(C)cc2C)n2ncc(-c3ccccc3)c2n1,-1.01% (inactive)
20,Cc1ccc(NC(=S)N2CCCC(c3ccccc3)=N2)cc1,38.9% (active)
21,O=C(NCc1nnc(SCC(=O)N2CCCCCC2)o1)c1ccc(F)cc1,-2.96% (inactive)
22,O=C(Nc1cccc(S(=O)(=O)N2CCOCC2)c1)C12CC3CC(CC(C3)C1)C2,-2.14% (inactive)
23,CCOC(=O)CSc1nnc(NC(=O)c2cccc(S(=O)(=O)N3CCCCC3)c2)s1,-0.488% (inactive)

row,SMILES,inhibition
1,CCN1CCC(O)(/C=C/c2ccc(C)cc2)C(C(=O)/C=C/c2ccc(C)cc2)C1 (centres undefined),8.48% (inactive)
2,CN(C)C(=S)N=c1ssc(=S)n1Cc1ccco1,-2.26% (inactive)
3,N=c1c2c(-c3ccccc3)c(-c3ccccc3)oc2ncn1Cc1ccco1,4.45% (inactive)
4,C[C@H](O)[C@@H]1C(=O)N2CCc3ccc(N4CCOCC4)cc3[C@@H]2C[C@@H]1N(C)C(=O)C(C)(C)C,-2.27% (inactive)
5,COc1cc(OC)cc(-c2c(C#Cc3ccsc3)c3cc(-c4ccc(OC)cc4F)ccc3n2C)c1,2.79% (inactive)
6,CCN1CCN(CCNC(=O)c2ccc(/C=C3/Sc4ccccc4N(Cc4cccc(C)c4)C3=O)cc2)CC1,-8.21% (inactive)
7,CCn1c(SCC(=O)Nc2ccc(S(=O)(=O)Nc3onc(C)c3C)cc2)nnc1-c1ccccc1,30.7% (active)
8,O=C(Nc1ccc2ccccc2c1[N+](=O)[O-])c1ccccc1,0.89% (inactive)
9,Cc1c(Cl)cccc1NC(=S)NCc1ccc2c(c1)OCO2,51.1% (active)
10,C=Cn1c(C(=O)O)ccc1-c1ccc(OC)cc1,37.7% (active)
11,CCn1c(-c2ccncc2)n[nH]c1=S,-0.231% (inactive)
12,CCN(CC(=O)NCCCN1CCOCC1)S(=O)(=O)c1cc(Cl)ccc1Cl,6.12% (inactive)
13,CCOc1ccc(S(=O)(=O)Nc2nc3cc(OC)ccc3s2)cc1,1.2% (inactive)
14,Cc1cccc(OC(=O)c2sc3ncn(C)c(=O)c3c2C)c1,-1.6% (inactive)
15,CN(Cc1ccccc1)C(=O)COc1ccccc1,34.5% (active)
16,Cc1cc(C)c(C#N)c(N2CCC(C(N)=O)CC2)n1,47.5% (active)
17,O=C(COC(=O)C12CC3CC(CC(O)(C3)C1)C2)NC12CC3CC(CC(C3)C1)C2,-5.51% (inactive)
18,O=C(Nc1ccc(N2CCOCC2)cc1)c1ccc(-c2ccccc2[N+](=O)[O-])o1,-1.55% (inactive)
19,Cc1ccc(OCC(=O)Nc2ccc(S(=O)(=O)Nc3ccccn3)cc2)cc1,-5.23% (inactive)
20,O=C1NC[C@@H](c2ccccc2)OC(=O)[C@H](Cc2ccc(F)cc2)CC/C=C/C[C@H]1CC(=O)N(CCO)Cc1ccccc1,-2.15% (inactive)
21,CCOc1ccc(NC(=O)C2CC(=O)N=C(N)S2)cc1 (centres undefined),-0.069% (inactive)
22,Cc1ccc(C(=O)NCCNC(=O)c2ccccc2)cc1,10.7% (inactive)
23,CC1CCCCC12NC(=O)N(CC(=O)OCc1c(F)cccc1Cl)C2=O (centres undefined),-9.25% (inactive)

row,SMILES,inhibition
1,CC(C)c1ccc(C=NNc2ccc([N+](=O)[O-])cn2)cc1,-3.5% (inactive)
2,O=C(Nc1cccc(-c2nnc(-c3ccccc3)o2)c1)C1CCCO1 (centres undefined),-1.93% (inactive)
3,Fc1ccc2cnc(-c3ccccc3)cc2c1,-0.668% (inactive)
4,CCOc1ccc(NC(=O)CN(C)CC(=O)NC(C)c2ccccc2)cc1OCC (centres undefined),39.5% (active)
5,O=[N+]([O-])c1ccc(COc2ccccc2CN2CCOCC2)cc1,0.702% (inactive)
6,O=C1NCC(Nc2ccccc2)C(=O)N1 (centres undefined),1.56% (inactive)
7,O=S(=O)(Cc1ccc(Cl)cc1Cl)c1ccc(Cl)cc1,-1.54% (inactive)
8,CC(=O)Nc1ccc(NC(=S)NC(=O)c2ccc([N+](=O)[O-])c(C)c2)cc1,-0.773% (inactive)
9,CCCN(CCC)S(=O)(=O)c1cc2c(cc1Br)CCN2C(=O)CC,0.953% (inactive)
10,O=C(NCc1ccc2c(c1)OCO2)c1cc(F)c(F)cc1Cl,-5.1% (inactive)
11,N#CC1(Nc2ccc(-c3ccc(Cl)cc3)cc2)CCCC1,-1.39% (inactive)
12,Cc1cc(CNC(=O)C2CCC(=O)N(CCc3ccc(Cl)cc3)C2)no1 (centres undefined),45.2% (active)
13,CSc1ccccc1NC(=O)c1cc(Cl)sc1Cl,35% (active)
14,Cc1ccccc1NC(=O)CCOc1ccccc1,-3.86% (inactive)
15,CCOc1cc(C(=O)N(Cc2ccccc2)c2ccc(C)cc2)ccc1OCC(=O)N1CCOCC1,-2.56% (inactive)
16,CC(C)Cn1cnc2c(SCc3ccc(Cl)cc3)nc(N)nc21,-5.42% (inactive)
17,COc1ccc(C2CC(=O)NC(=O)C2)cc1,-5.54% (inactive)
18,Cc1ccc(C2(C)NC(=O)N(CC(=O)N3CC(=O)Nc4ccccc43)C2=O)cc1 (centres undefined),-3.12% (inactive)
19,O=C1NC(c2ccc(-c3ccccc3[N+](=O)[O-])o2)C(C(=O)c2ccc(Cl)cc2)C(O)(C(F)(F)F)N1 (centres undefined),-0.998% (inactive)
20,CC(C)N(C(=O)[C@H]1C[C@H](CC(=O)NC(C)(C)C)C(=O)N2CCc3c([nH]c4ccc(Cl)cc34)[C@]12C)C(C)C,1.76% (inactive)
21,Cn1cccc1C(=O)N1CCc2ccccc2C1,91.2% (active)
22,COC(=O)c1ccc(/C=C/c2c(-c3ccc(OC)cc3)sc3ccccc23)cc1,0.974% (inactive)
23,O=C(CN1C(=O)NC2(CCCCCC2)C1=O)Nc1ccc([N+](=O)[O-])cc1,-4.3% (inactive)

row,SMILES,inhibition
1,C[C@H](NC(=O)c1ccccc1)C(=O)OCC(=O)c1c[nH]c2ccccc12,-2.85% (inactive)
2,CCN(C[C@H]1N[C@@](CC)(C(=O)OC)[C@H]2C(=O)N(Cc3ccccc3)C(=O)[C@@H]12)S(=O)(=O)c1ccc(C(F)(F)F)cc1,-1.59% (inactive)
3,CCOC(=O)c1ccccc1OC(=O)Oc1ccccc1C(=O)OCC,1.49% (inactive)
4,COc1ccc2[nH]c3c(c2c1)CCN1C(=O)C(CC(=O)NCCc2ccccn2)C[C@H](C(=O)N2CCOCC2)[C@@]31C (some centres undefined),-8.9% (inactive)
5,COC[C@@H]1NS(=O)(=O)c2ccc(Br)cc2O[C@H]1c1ccccc1,-7.2% (inactive)
6,Cc1ccc(OCC(=O)Nc2cccc3c2CCCC3)cc1C,1.05% (inactive)
7,COc1ccc(/C=C/C(=O)OCC(=O)N2CCN(S(=O)(=O)c3ccc(C)cc3C)CC2)cc1OC,6.76% (inactive)
8,Cc1cc(C)cc(C(=O)NCC(=O)OCC(=O)N2CCCCC2)c1,-4.99% (inactive)
9,COc1ccc(S(=O)(=O)N2C[C@H]3CON(C)[C@H]3C[C@H]2c2cccc(Br)c2)cc1,-1.19% (inactive)
10,O=C(CSC(=S)N1CCOCC1)c1ccccc1,0.137% (inactive)
11,CS(=O)(=O)N(CC(=O)Nc1ccc(Cl)c(Cl)c1)C1CCCCC1,51.4% (active)
12,O=C1c2oc3ccc(Br)cc3c(=O)c2C(c2cccc(F)c2)N1CCO (centres undefined),3.36% (inactive)
13,COc1cccc(/C=C2\SC(=N)N(c3ccc(F)cc3)C2=O)c1,161% (active)
14,CC(C)N(C(=O)[C@H]1C[C@H](CC(=O)NCCC2=CCCCC2)C(=O)N2CCc3c([nH]c4cc(CCC(=O)N(C)C)ccc34)[C@]12C)C(C)C,-1.76% (inactive)
15,Cc1ccc(C(=O)C[n+]2cc(-c3ccccc3)n3c2CCCCC3)cc1,-2% (inactive)
16,COc1ccc(CC(NC(C)=O)C(=O)NC2CCN(C(=O)C3CC3)CC2)cc1OC (centres undefined),5.28% (inactive)
17,COc1ccccc1N(CC(=O)N1CCCCC1)S(=O)(=O)c1ccccc1,-3.76% (inactive)
18,COc1ccccc1NC(=O)Nc1nnc(Cc2ccc(F)cc2)s1,54% (active)
19,Cc1cccc(C)c1NC(=O)CNC(=O)C1CCCC1,-2.92% (inactive)
20,COc1ccccc1C(=O)CSc1cccc[n+]1[O-],1.87% (inactive)
